Screening results as filed in PubChem BioAssay.
This is a sample that favours compounds with a hit; in the whole collection about 1.7% have one here.
hERG WT inh – inhibitors of human wildtype KCNH2 potassium channel | hit rate 0.37% among 340,000 | Q12809 | activity change, % at 1.84 µM | U2OS, BacMam KCNH2, thallium flux FluxOr; hits give low values;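 active = maximum activity change below -70%; inconclusive = maximum activity change between -70% and -50%; inactive = maximum activity change above -50%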
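U2OS cells were transduced with wild-type KCNH2 virus (2.03 x 10^8 / mL) for 4 h at room temperature, then cultured overnight at 37 C. Thallium flux was read with FluxOr dye. Rate constants were normalized to DMSO controls.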
RXFP1 antagonist – blocks the human relaxin receptor RXFP1. HEK293-RXFP1, relaxin-stimulated cAMP HTRF, 30 min; hits give low values. activity change, negative = inhibition, % at 57.5 µM. hit rate 0.59% among 350,000. AID 1259400;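 active = activity change of -60% or lower, but not beyond a set lower limit; inconclusive = change between -60% and -40%, or beyond the set limit; inactive = change above -40%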
Target sequence (Q9HBX9 whole entry, looked up): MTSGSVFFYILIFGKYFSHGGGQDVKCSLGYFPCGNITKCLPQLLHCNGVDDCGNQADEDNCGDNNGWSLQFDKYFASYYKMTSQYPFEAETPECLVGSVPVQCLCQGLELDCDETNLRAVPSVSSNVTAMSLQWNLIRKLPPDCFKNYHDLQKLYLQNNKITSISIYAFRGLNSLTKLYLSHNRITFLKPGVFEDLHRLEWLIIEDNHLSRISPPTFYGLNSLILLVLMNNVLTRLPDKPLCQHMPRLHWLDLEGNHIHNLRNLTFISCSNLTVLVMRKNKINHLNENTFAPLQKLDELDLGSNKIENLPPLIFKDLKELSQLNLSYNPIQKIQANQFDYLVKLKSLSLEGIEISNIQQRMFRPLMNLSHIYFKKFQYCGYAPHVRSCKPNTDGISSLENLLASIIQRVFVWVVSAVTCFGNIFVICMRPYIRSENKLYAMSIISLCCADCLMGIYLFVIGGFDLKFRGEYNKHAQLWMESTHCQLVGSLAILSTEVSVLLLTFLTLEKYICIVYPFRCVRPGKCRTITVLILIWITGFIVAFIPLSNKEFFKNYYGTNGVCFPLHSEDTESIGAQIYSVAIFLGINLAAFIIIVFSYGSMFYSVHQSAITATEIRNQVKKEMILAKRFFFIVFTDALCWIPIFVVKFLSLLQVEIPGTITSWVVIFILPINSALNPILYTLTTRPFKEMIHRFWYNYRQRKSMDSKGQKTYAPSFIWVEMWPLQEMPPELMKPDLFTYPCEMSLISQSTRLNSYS
Akt phos inh – Akt phosphorylation inhibition. Neuro2A IGF-stimulated pAkt S473 HTRF, 20 min; hits give low values. activity change, % for hits at 50 µM. hit rate 0.32% among 360,000. AID 651550; in the data active = activity change below about -80%; inconclusive = mostly about -51% to -80%
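Neuro2A cells in DMEM with 0.5% FBS, overnight at 37 deg C, given compound at single 50 µM final, then IGF (6 nM final) for 20 min at 37 deg C. Lysed; phospho-Akt Ser473 by HTRF after 24 h, 665/615 ratio.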
KCNH2 3.1 block – KCNH2 3.1 (human) potassium channel inhibition | U2OS KCNH2 3.1, thallium flux FluxOr; hits give low values | activity change, % (tested at about 1.8 µM) | hit rate 0.95% among 340,000;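 active = maximum activity change below -70%; inconclusive = maximum activity change from -70% to -50%; inactive = maximum activity change above -50%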;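 note: thallium influx rate constant from kinetic fluorescence after stimulation buffer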
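FluxOr-based Tl+ influx in U2OS cells transduced with KCNH2 3.1 virus; rate constants normalized to DMSO controls.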
RXFP1 ag – agonists of human relaxin receptor RXFP1; Q9HBX9; HEK293T-RXFP1 cAMP TR-FRET, 30 min; response scale: percent of porcine relaxin response, buffer zero; Potency, µM (series often up to 57.5 µM), hits mostly activators; hit rate 0.3% among 370,000; active = well fitted activation curve with a large enough effect; inconclusive = small, poorly fitted or top-dose-only effect; note: nearly all actives have a fitted effect of over 60% in size
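HEK293 cells stably expressing RXFP1, treated 30 min at 37C with compounds plus PDE4 inhibitor Ro 20174; cAMP measured by HTRF TR-FRET. Normalized to buffer and 29 nM porcine relaxin; EC50 by Hill fit.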
Each line names hits and unclear results; the compound was inactive in the other large screens; ! = repeats disagree.

S=C1CN=C(c2ccccc2)c2cc(Cl)ccc2N1	RXFP1 antagonist -111
O=c1nc(/C=C/c2ccc(Cl)cc2Cl)cc(C(F)(F)F)[nH]1	RXFP1 antagonist -75
Cc1cc(C)n(-c2ccc(NN=C(C#N)C#N)cc2)n1	none
CC(=O)OC1N=C(c2ccccc2)c2cc(Br)ccc2NC1=O (stereo not given)	none
C=CCC1=C(C)C(OC(=O)C2C(C=C(C)C)C2(C)C)CC1=O (stereo not given)	RXFP1 antagonist -70 (no result: hERG WT inh, Akt phos inh, KCNH2 3.1 block, RXFP1 ag)
CCCCCCN1CCN(c2ccccc2Cl)CC1	KCNH2 3.1 block -79
O=C(c1ccc(Cl)cc1)N1CCC2(CC1)OCCO2	none
Clc1ccccc1CN1CCN(c2cccc3[nH]ccc23)CC1	none (no result: RXFP1 antagonist)
Cc1ccc(S(=O)(=O)N2CN3CCN(C3)C2)cc1	hERG WT inh -131, KCNH2 3.1 block -134
Cc1ccc(-n2c(O)c(C=NCCN3CCOCC3)c(=O)[nH]c2=O)cc1	Akt phos inh -128%
COC(=O)C1=C(c2ccc(F)cc2OCc2ccccc2)C[C@@H]2CC[C@H]1N2C(=O)NCCOc1ccccc1	none (no result: RXFP1 antagonist)
O=C1NC(=O)N(c2ccccc2)C(=O)/C1=C/c1ccc(Sc2ccccc2)o1	RXFP1 antagonist -109
C[N+]1(CC(COCc2ccccc2)OC(=O)Cc2ccccc2)CCOCC1 (stereo not given)	none
C[C@]12CCC3C(CCC4=C/C(=N/OCC(=O)NC(CCC(=O)O)C(=O)O)CC[C@@]43C)C1CCC2O (stereo not given in full)	none
CCn1c(O)c(/C=N/NC(=O)c2ccccc2)c(=O)[nH]c1=S	none
O=c1[nH]c(=O)n(-c2cccc(Cl)c2)c(O)c1C=NCCCN1CCOCC1	none
Oc1ccc(Cl)cc1Cc1ccccc1	RXFP1 antagonist -82! (no result: RXFP1 ag)
COc1ccc(-n2c(/C=C/c3ccc(O)cc3)nc3ccccc3c2=O)cc1	hERG WT inh -93
Cc1oc(-c2ccccc2)nc1CN1C(=O)C(C)N=C(c2ccccc2F)c2cc(Cl)ccc21 (stereo not given)	none (no result: RXFP1 antagonist)
Cc1ccsc1C(=O)C1CCCN(Cc2ccc(-n3cccn3)cc2)C1 (stereo not given)	KCNH2 3.1 block -72
CC1(C)CN=C(NCc2ccccc2)S1	none (no result: RXFP1 antagonist, RXFP1 ag)
O=C1NC(=O)N(c2ccccc2F)C(=O)/C1=C/c1ccc(Sc2nc3ccccc3[nH]2)o1	none
O=C1NC(=O)N(c2cccc(Cl)c2)C(=O)/C1=C\c1ccc(Sc2nc3ccccc3[nH]2)o1	none (no result: KCNH2 3.1 block)
FC(F)(F)c1ccccc1CNCCc1c[nH]c2ccccc12	RXFP1 antagonist -101
CCN1CCN(C(=O)Cc2coc3ccc4ccccc4c23)CC1	none
O=C1NC(=O)C(=Cc2ccc(N3CCN(C(=O)c4ccccc4)CC3)c([N+](=O)[O-])c2)C(=O)N1	RXFP1 antagonist -75
Cc1cc(OCC(=O)N2CCC(C(=O)O)CC2)c2c3c(c(=O)oc2c1)CCC3	RXFP1 ag inconclusive (no result: RXFP1 antagonist)
COc1ccc(C2=NCC(=S)Nc3ccc(Cl)cc32)cc1OC	none (no result: RXFP1 ag)
CCCCCCCSc1cc(OC)c(CCNC)cc1OC	RXFP1 antagonist -70
NCC(CC(=O)O)c1ccc(Cl)cc1 (stereo not given)	Akt phos inh -108%
COC(=O)C1=C(c2ccc(F)cc2OCc2ccccc2)C[C@@H]2CC[C@H]1N2C(=O)NCc1ccc(N(C)C)cc1	none (no result: RXFP1 antagonist)
COc1ccccc1-n1c(O)c(/C=N/NC(=S)Nc2ccccc2)c(=O)[nH]c1=S	KCNH2 3.1 block -93
CC(C)=CC1C(C(=O)OCc2cccc(Oc3ccccc3)c2)C1(C)C (stereo not given)	none (no result: hERG WT inh, Akt phos inh, KCNH2 3.1 block, RXFP1 ag)
COC(=O)C1=C(c2ccc(F)cc2OCc2ccccc2)C[C@@H]2CC[C@H]1N2C(=O)NCCOc1ccc(OC)cc1	KCNH2 3.1 block -87 (no result: RXFP1 antagonist)
COC(=O)C1=C(c2ccccc2OCc2ccccc2)C[C@@H]2CC[C@H]1N2C(=O)NCc1ccc(N(C)C)cc1	KCNH2 3.1 block -116 (no result: RXFP1 antagonist)
CC(C)N1C(=O)/C(=C/C=C/c2ccco2)C(=O)N(Cc2ccco2)C1=O	RXFP1 antagonist -77
CC(=O)O[C@@H]1[C@H]2CC[C@@H]3[C@]1(C[C@@H](OC(C)=O)[C@@]1(O)C([C@@H]4O[C@@H]4C1(C)C)[C@]3(C)O)C[C@@]2(C)O (stereo not given in full)	none (no result: RXFP1 antagonist)
NC(Cc1ccc(F)cc1)c1csc(Nc2cnccn2)n1 (stereo not given)	none (no result: hERG WT inh, RXFP1 antagonist, KCNH2 3.1 block, RXFP1 ag)
CC12CCC3c4ccc(OC(=O)N(CCCl)CCCl)cc4CCC3C1CCC2O (stereo not given)	KCNH2 3.1 block -89 (no result: RXFP1 ag)
ClCCN1CCSCC1	none (no result: RXFP1 ag)
CN(C)C(=O)Oc1ccc([N+](=O)[O-])cc1	none
Cc1ccccc1CN1C(=O)C(C)N=C(c2ccccc2)c2ccccc21 (stereo not given)	RXFP1 antagonist -70 (no result: hERG WT inh, Akt phos inh, KCNH2 3.1 block)
Fc1ccccc1CNCCc1c[nH]c2ccccc12	none
CN1CCN(c2ccc(C(N)=O)cc2N)CC1	none
CCOC(=O)c1c(NC(=O)c2c(N)n(CCCOC)c3nc4ccccc4nc23)sc2c1CCCC2	KCNH2 3.1 block -71
CC(C)[C@H]1C(=O)O[C@H](C(C)C)C(=O)N(C)[C@@H](C(C)C)C(=O)O[C@H](C(C)C)C(=O)N(C)[C@@H](C(C)C)C(=O)O[C@H](C(C)C)C(=O)N1C	none (no result: RXFP1 antagonist)
